Results as given in PubChem BioAssay (NCATS).
Inconclusive results are not listed. Entries that show only a call come without a potency. Active and inactive are the calls of the source. Calls follow the shape of the dose curve; as a rule, active = well fitted cell-killing curve with a large enough effect; inconclusive = small, poorly fitted or top-dose-only effect; inactive = flat fitted curve, though single readings scatter.

Test: qHTS of pediatric cancer cell lines to identify multiple opportunities for drug repurposing: Primary screen for DAOY cells (AID 1347090); also: nearly all actives have a fitted effect of over 55% in size
Details: DAOY medulloblastoma viability, CellTiter-Glo luminescence, 48 h; series mostly up to 46 µM
Method in brief: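 Cell viability, CellTiter-Glo luminescence; 500-1,000 cells/well, 8- or 11-point titration, 48 h compound exposure at 37 degrees C, 5% CO2. Controls: DMSO neutral, bortezomib 2.3 µM final as positive.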
Potency is read from the fitted curve at half-maximal effect.

SMILES	Potency
O=C(O)P(=O)(O)O	inactive
CC(C)n1c(/C=C/[C@@H](O)C[C@@H](O)CC(=O)O)c(-c2ccc(F)cc2)c2ccccc21	1330 nM (active)
C=C[C@H]1CN2CC[C@H]1C[C@@H]2[C@@H](O)c1ccnc2ccc(OC)cc12	inactive
O=C(O)CCNC(=O)c1ccccc1	inactive
CC(C)NCC(O)c1ccc2ccccc2c1 (configuration not stated)	inactive
CC(=C(CCOC(=O)C(C)C)SSC(CCOC(=O)C(C)C)=C(C)N(C=O)Cc1cnc(C)nc1N)N(C=O)Cc1cnc(C)nc1N	inactive
CC1(C)OC[C@@H]2O[C@@]3(C(=O)O)OC(C)(C)O[C@H]3[C@@H]2O1	inactive
CN1CCN(c2c(F)cc3c(=O)c(C(=O)O)cn4c3c2SCC4)CC1	inactive
Cc1cccc(C)c1NC(=O)CN1CCCCCC1	inactive
CCN(CC)CCOC(=O)C(Cc1cccc2ccccc12)CC1CCCO1 (configuration not stated)	inactive
Cc1cc(-c2ccccc2)nnc1NCCN1CCOCC1	inactive
CCN1CCN(C(=O)N[C@@H](C(=O)N[C@@H]2C(=O)N3C(C(=O)O)=C(CSc4nnnn4C)CS[C@H]23)c2ccc(O)cc2)C(=O)C1=O	inactive
O=C(CN1CCN(Cc2ccc3c(c2)OCO3)CC1)N1c2ccccc2Sc2ccccc21	inactive
O=S(c1cc(Cl)cc(Cl)c1O)c1cc(Cl)cc(Cl)c1O	inactive
Oc1ccc(Cl)cc1Cc1cc(Cl)ccc1O	21100 nM (active)
Cc1ccc(O)c([C@H](CCN(C(C)C)C(C)C)c2ccccc2)c1	inactive

SMILES	Potency
COc1ccc(CCN(C)CCCN2CCc3cc(OC)c(OC)cc3CC2=O)cc1OC	inactive
C=C[C@@]1(C)CC(=O)[C@]2(O)[C@@]3(C)[C@@H](O)CCC(C)(C)[C@@H]3[C@H](O)[C@H](OC(C)=O)[C@@]2(C)O1	inactive
CCOc1ccccc1OCCN[C@H](C)Cc1ccc(OC)c(S(N)(=O)=O)c1	inactive
CCCCC(CC)CN1CN(CC(CC)CCCC)CC(C)(N)C1 (configuration not stated)	inactive
CC(=O)Nc1ccc(OC(=O)c2ccccc2OC(C)=O)cc1	inactive
OCc1ccccn1	inactive
COc1cc(O)c(C(=O)c2ccccc2)cc1S(=O)(=O)O	inactive
CCNC(=O)/C=C/c1cccc(Br)c1	inactive
CCOc1ccc(NC(C)=O)cc1	inactive
OC1C(O)C(O)C(O)C(O)C1O (configuration not stated)	inactive
Clc1cccc(C(c2ccc3nc[nH]c3c2)n2ccnc2)c1 (configuration not stated)	inactive
O=C1c2cccc3c2[C@H](CCC3)CN1[C@@H]1CN2CCC1CC2	inactive
Nc1nc(Cl)nc2c1ncn2[C@@H]1O[C@H](CO)[C@@H](O)[C@@H]1F	422 nM (active)
CC(=O)Nc1ncc([N+](=O)[O-])s1	inactive
CC(C)Nc1cccnc1N1CCN(C(=O)c2cc3cc(NS(C)(=O)=O)ccc3[nH]2)CC1	inactive
CN(C)CCOC(=O)C(c1ccccc1)C1(O)CCCC1 (configuration not stated)	inactive
